# Results published in PMC4336329 (PLoS ONE, 2015).
# About 14,000 (4.5%) of roughly 310,000 compounds showed an effect of 50% or more. Effects have a minus sign here. For the sample, strong results were picked, then their nearest neighbours and some compounds at random.
# Molecular target: human ether-à-go-go-related gene (hERG) potassium channel (human, UniProt Q12809)
# Experiment: primary screen, population patch clamp on CHO cells stably expressing hERG; higher = less effect of the substance
# 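Also: peak tail current of the secondary pulse compared with the same well before compound.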
# human ether-à-go-go-related gene (hERG) potassium channel, sequence (Q12809 whole entry, looked up): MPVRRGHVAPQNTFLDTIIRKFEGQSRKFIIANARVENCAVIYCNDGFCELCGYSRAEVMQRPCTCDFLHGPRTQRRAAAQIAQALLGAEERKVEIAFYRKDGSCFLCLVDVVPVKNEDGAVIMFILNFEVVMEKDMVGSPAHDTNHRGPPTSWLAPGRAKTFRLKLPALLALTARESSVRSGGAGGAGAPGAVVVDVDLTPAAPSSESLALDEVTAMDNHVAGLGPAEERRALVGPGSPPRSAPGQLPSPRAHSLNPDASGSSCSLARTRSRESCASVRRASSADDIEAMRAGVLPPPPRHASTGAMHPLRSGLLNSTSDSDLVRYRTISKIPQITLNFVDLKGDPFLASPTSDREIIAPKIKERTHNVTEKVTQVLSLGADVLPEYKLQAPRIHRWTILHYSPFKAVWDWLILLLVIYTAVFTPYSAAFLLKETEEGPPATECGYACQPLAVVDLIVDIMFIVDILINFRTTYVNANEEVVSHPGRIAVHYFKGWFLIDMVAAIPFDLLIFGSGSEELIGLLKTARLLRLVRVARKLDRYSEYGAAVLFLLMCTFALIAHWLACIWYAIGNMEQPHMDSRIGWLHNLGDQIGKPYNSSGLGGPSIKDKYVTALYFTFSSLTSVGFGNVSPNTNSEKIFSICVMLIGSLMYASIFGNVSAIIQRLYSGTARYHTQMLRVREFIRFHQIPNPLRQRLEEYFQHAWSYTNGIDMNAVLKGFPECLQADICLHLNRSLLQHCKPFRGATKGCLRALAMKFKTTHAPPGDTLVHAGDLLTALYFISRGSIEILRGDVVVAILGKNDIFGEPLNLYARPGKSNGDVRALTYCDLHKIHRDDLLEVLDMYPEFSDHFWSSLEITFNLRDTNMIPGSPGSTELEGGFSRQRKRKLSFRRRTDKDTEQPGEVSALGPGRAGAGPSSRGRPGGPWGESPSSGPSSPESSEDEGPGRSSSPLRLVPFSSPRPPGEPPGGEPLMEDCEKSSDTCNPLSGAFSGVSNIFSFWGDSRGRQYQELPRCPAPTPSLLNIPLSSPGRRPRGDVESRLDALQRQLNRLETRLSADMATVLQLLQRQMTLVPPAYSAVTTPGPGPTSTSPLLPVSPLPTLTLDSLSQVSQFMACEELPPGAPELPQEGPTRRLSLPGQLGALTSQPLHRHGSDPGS
row,SMILES,"hERG current change (%, negative = inhibition) at 10uM"
1,Cc1ccc(C2CC(=O)C=C(O)C2)cc1 (centres unmarked),3.29%
2,COC(=O)CC1(CC(=O)OC)C(=O)N(c2ccccc2)C(=O)N(c2ccccc2)C1=O,11.7%
3,CCOCCCn1c(=NC(=O)c2ccc(OC)c(OC)c2)c(C#N)cc2c(=O)n3cccc(C)c3nc21,-63.4%
4,O=C(CSc1nnc(CNC(=O)c2ccco2)o1)Nc1ccc(F)cc1F,8.95%
5,COc1ccc(C(=O)N(C)Cc2ccccc2)cc1Br,-8.29%
6,CC1(C)CC(=O)C(C=Nc2ccc(Cl)cn2)=C(O)C1,11.6%
7,CC1(C)Cc2nc3oc4c(SCC(N)=O)ncnc4c3cc2CO1,4.95%
8,Cc1ccc(S(=O)(=O)N2CCC3(CC2)CC(=O)c2ccccc2O3)cc1,-25.7%
9,Cc1cc(NC(=O)CSc2ccc(-c3ccc(Br)cc3)nn2)no1,11.1%
10,OCCCCO,13.7%
11,O=[N+]([O-])c1ccc(S(=O)(=O)CC(CN2CCOCC2)N2CCOCC2)cc1 (centres unmarked),-1.68%
12,COc1ccc2c(c1)OC[C@H]1[C@H]2N2C(=O)CN(Cc3ccco3)C(=O)[C@@]2(C)[C@H]1c1ccccc1,10.7%
13,O=C(NCc1ccccc1)c1cccc(S(=O)(=O)N2CCOCC2)c1,0.662%
14,CCSc1nnc(N2C(=O)CC(c3ccsc3)C3=C2CC(C)(C)CC3=O)s1 (centres unmarked),-6.24%
15,COc1ccc(C(=O)C2CCCN(Cc3ccc(C)s3)C2)cc1OC (centres unmarked),-71.6%
16,CN1CCN(c2ccc(Cl)cc2NC(=O)c2ccc([N+](=O)[O-])cc2)CC1,-10.6%
17,O=C(Cn1cc(-c2nnnn2-c2ccc(Cl)cc2)c(=O)c2ccccc21)c1ccccc1,4.29%
18,CC(C)C(NC(=O)C1CCCCC1)C(=O)N1CCN(c2ccc(F)cc2)CC1 (centres unmarked),-55.7%
19,CCOc1ccc(N)c(SSc2cc(OCC)ccc2N)c1,19.3%
20,Clc1ccc2nnnc(-c3ccccc3)c2c1,-9.98%
21,COc1ccc(Cn2c(O)c(C=Nc3ccc(O)cc3)c3ccccc3c2=O)cc1,1.27%
22,Cl.O=C(c1ccc(Cl)c(S(=O)(=O)N2CCCC2)c1)N1CCN(c2ccc(F)cc2)CC1,-58.5%

row,SMILES,"hERG current change (%, negative = inhibition) at 10uM"
1,O=C(COC(=O)Cc1ccc(Br)cc1)Nc1c(F)c(F)c(F)c(F)c1F,13.4%
2,CN1CCC(=O)N(CCSc2ccccc2)CC1,-3.36%
3,CCCN1CCC(=O)N(CCSc2ccc(OC)cc2)CC1,-45.4%
4,O=C1CSC(c2ccccc2)N1CCc1ccccc1 (centres unmarked),1.82%
5,O=C(C1CCCCC1)N1CCN(S(=O)(=O)c2cccc([N+](=O)[O-])c2)CC1,-13.1%
6,CCOc1ccc(C(=O)NC2CC3CCCC(C2)N3Cc2ccccc2)cc1 (centres unmarked),-57.5%
7,CCCn1c2ccccc2c2cnn(CC(=O)NCCCN3CCCC(C)C3)c(=O)c21 (centres unmarked),-70.8%
8,O=C(CCNS(=O)(=O)c1ccc(Cl)cc1)N1CCOCC1,22.4%
9,Cc1cccn2c(=O)c3cc(C#N)c(=NC(=O)c4cccnc4)n(CC4CCCO4)c3nc12 (centres unmarked),-51.1%
10,Cc1ccc(OCC(=O)N2CCN(C(=O)c3ccc([N+](=O)[O-])cc3)CC2)cc1,-83.4%
11,Cn1c(C(=O)NCc2ccccn2)cc2c(=O)n3ccccc3nc21,-1.42%
12,CC(=O)c1ccc2c(c1)OCO2,16.1%
13,Cl.O=C(CCc1ccc(S(=O)(=O)N2CCOCC2)cc1)N1CCN(Cc2ccc3c(c2)OCO3)CC1,-34.3%
14,O=C(C1COc2ccccc2O1)N1CCN(c2nc3ccc([N+](=O)[O-])cc3s2)CC1 (centres unmarked),-29.8%
15,Nc1nc(-c2ccc3c(c2)CCC(=O)N3)cs1,16.5%
16,CN1CCN(c2ccc(NC(=S)NC(=O)c3cccc4c(Cl)cccc34)cc2)CC1,0.63%
17,CCCCC1=CC2=CC(=O)C(C)(OC(=O)CC)C(=O)C2=CN1Cc1ccc2c(c1)OCO2 (centres unmarked),-55.3%
18,CCN1C(C(=O)c2ccccc2)=C(Nc2ccccc2C)c2ccccc2S1(=O)=O,-4.84%
19,CCn1c(CN2CCN(C(=O)c3ccco3)CC2)nc2c1c(=O)n(C)c(=O)n2C,-16.4%
20,CC[C@@]12C(=O)N(c3ccccc3)C(=O)N1[C@H](c1ccc(Br)cc1)[C@@H]1C(=O)N(C(C)(C)C)C(=O)[C@@H]12,4.22%
21,CC1CCN(c2ccccc2NC(=O)c2ccc(C#N)cc2F)CC1,5.07%
22,COc1ccc(Nc2nc(C(=O)NCc3ccco3)cs2)cc1,-14.4%
